Each structure is given as a SMILES string. Counter-ions that a name gives are not always drawn.

The subject of the assay is MDA-MB-468. Put plainly: phospho-S6 immunofluorescence (DAPI-normalised), per-plate z-score; higher = higher phospho-S6 signal (less pathway suppression). The conditions noted are these: 24 h. On the procedure: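 GPCR-targeted compound library (MedChemExpress HY-L006) tested on MDA-MB-468 PTEN-null TNBC cells in 384-well plates at 0.1, 1 or 10 uM, combined with vehicle, GDC0941 450 nM or lapatinib 1 uM, for 24 h. Phospho-S6 (S240/244) immunofluorescence normalised to DAPI and expressed as a per-plate z-score; values are the mean of biological triplicates.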

`CC[N+](C)(CC)CCOC(=O)C(O)(c1ccccc1)c1ccccc1` [Methylbenactyzium Bromide] (compound 10 µM): the “phospho-S6 immunofluorescence (z-score)” value (co-treatment: GDC0941 450 nM) was -0.26, the “phospho-S6 immunofluorescence (z-score)” value (co-treatment: lapatinib 1 uM) is -0.59 and the “phospho-S6 immunofluorescence (z-score)” value (co-treatment: vehicle) is -0.57.

Regarding `CC(C)C[C@H](NC(=O)[C@H](Cc1ccccc1)NC(=O)CNC(=O)[C@@H](C)NC(=O)[C@@H](N)Cc1ccc(O)cc1)C(=O)O` [[D-Ala2]leucine-enkephalin] (compound 10 µM), the “phospho-S6 immunofluorescence (z-score)” value by setting is: (co-treatment: GDC0941 450 nM) -0.29; (co-treatment: lapatinib 1 uM) 0.01; (co-treatment: vehicle) 1.34.

`N#Cc1c(Oc2cccc(OS(=O)(=O)CCCC(F)(F)F)c2)cccc1C(F)(F)F` (compound 10 µM): the “phospho-S6 immunofluorescence (z-score)” value runs as follows: (co-treatment: GDC0941 450 nM) -3.05; (co-treatment: lapatinib 1 uM) -2.85; (co-treatment: vehicle) -5.42.

For the compound `C[N@+]1(CC2CC2)CC[C@]23c4c5ccc(O)c4O[C@H]2C(=O)CC[C@@]3(O)[C@H]1C5` [Methylnaltrexone (Bromide)] (compound 10 µM), the “phospho-S6 immunofluorescence (z-score)” value was 0.46 (co-treatment: GDC0941 450 nM), 0.44 (co-treatment: lapatinib 1 uM) and -0.66 (co-treatment: vehicle).

Take `CN1CCC2=C(C1)c1ccccc1Cc1ccccc12` [Setiptiline] (compound 10 µM): the “phospho-S6 immunofluorescence (z-score)” value was -0.28 (co-treatment: GDC0941 450 nM), -1.52 (co-treatment: lapatinib 1 uM) and -0.24 (co-treatment: vehicle).

On to `CN1CCC2=C(C1)c1ccccc1Cc1ccccc12` [Setiptiline (maleate)] (compound 10 µM), for which the “phospho-S6 immunofluorescence (z-score)” value was -0.68 (co-treatment: GDC0941 450 nM), -1.28 (co-treatment: lapatinib 1 uM) and -1.11 (co-treatment: vehicle).

Consider `Cc1ccc2c(c1)C1(CCN(CCc3nc(-c4ccccc4)oc3C)CC1)OC(=O)N2` (compound 10 µM), for which the “phospho-S6 immunofluorescence (z-score)” value is 0.56 (co-treatment: GDC0941 450 nM), 0.85 (co-treatment: lapatinib 1 uM) and 0.89 (co-treatment: vehicle).

Regarding `CNC(C)Cc1ccccc1OC` (centres undefined) [Methoxyphenamine (Hydrochloride)] (compound 10 µM), the “phospho-S6 immunofluorescence (z-score)” value was 0.57 (co-treatment: GDC0941 450 nM), -0.2 (co-treatment: lapatinib 1 uM) and 0.23 (co-treatment: vehicle).

Consider `CC(C)(C)NCC(O)c1ccc(O)cc1Cl` (centres undefined) (compound 10 µM), for which the “phospho-S6 immunofluorescence (z-score)” value reads like this: (co-treatment: GDC0941 450 nM) 0.77; (co-treatment: lapatinib 1 uM) 0.7; (co-treatment: vehicle) 0.14.

In the case of `COc1ccc2c(c1)[C@]13CCCC[C@@H]1[C@H](C2)N(C)CC3` [Dextromethorphan (hydrobromide hydrate)] (compound 10 µM), the “phospho-S6 immunofluorescence (z-score)” value (co-treatment: GDC0941 450 nM) is -0.24, the “phospho-S6 immunofluorescence (z-score)” value (co-treatment: lapatinib 1 uM) was -0.31 and the “phospho-S6 immunofluorescence (z-score)” value (co-treatment: vehicle) was 0.42.

In the case of `CCC1(c2cccc(O)c2)CCCCN(C)C1` (centres undefined) [Meptazinol (hydrochloride)] (compound 10 µM), the “phospho-S6 immunofluorescence (z-score)” value reads like this: (co-treatment: GDC0941 450 nM) 0.48; (co-treatment: lapatinib 1 uM) 0.25; (co-treatment: vehicle) 0.11.

On to `C=CCN1C[C@H](C(=O)N(CCCN(C)C)C(=O)NCC)C[C@@H]2c3cccc4[nH]cc(c34)C[C@H]21` [Cabergoline] (compound 10 µM), for which the “phospho-S6 immunofluorescence (z-score)” value (co-treatment: GDC0941 450 nM) amounted to 0.82, the “phospho-S6 immunofluorescence (z-score)” value (co-treatment: lapatinib 1 uM) is -0.33 and the “phospho-S6 immunofluorescence (z-score)” value (co-treatment: vehicle) was -0.33.

With `O=C(C[S+]([O-])C(c1ccccc1)c1ccccc1)NO` (centres undefined) [Adrafinil] (compound 10 µM), the “phospho-S6 immunofluorescence (z-score)” value (co-treatment: GDC0941 450 nM) was -0.02, the “phospho-S6 immunofluorescence (z-score)” value (co-treatment: lapatinib 1 uM) came to 0.28 and the “phospho-S6 immunofluorescence (z-score)” value (co-treatment: vehicle) was -0.05.

As to `CCN(CCCCO)C(C)Cc1ccc(O)cc1` (centres undefined) [O-desmethyl Mebeverine alcohol (hydrochloride)] (compound 10 µM), the “phospho-S6 immunofluorescence (z-score)” value (co-treatment: GDC0941 450 nM) was -0.73, the “phospho-S6 immunofluorescence (z-score)” value (co-treatment: lapatinib 1 uM) was -0.03 and the “phospho-S6 immunofluorescence (z-score)” value (co-treatment: vehicle) was -0.64.

Consider `CN1[C@@H]2CC[C@H]1C[C@@H](OC(=O)C(CO)c1ccccc1)C2` (some centres undefined) [Atropine (sulfate monohydrate)] (compound 10 µM), for which the “phospho-S6 immunofluorescence (z-score)” value is -1.09 (co-treatment: GDC0941 450 nM), -0.18 (co-treatment: lapatinib 1 uM) and -0.82 (co-treatment: vehicle).

Take `COC(=O)C1=CCCN(C)C1` [Arecoline (hydrobromide)] (compound 10 µM): the “phospho-S6 immunofluorescence (z-score)” value worked out at 0.22 (co-treatment: GDC0941 450 nM), 0.44 (co-treatment: lapatinib 1 uM) and 0.56 (co-treatment: vehicle).

For the compound `Cc1c(C(=O)c2cccc3ccccc23)c2cccc3c2n1[C@H](CN1CCOCC1)CO3` [WIN 55,212-2 (Mesylate)] (compound 10 µM), the “phospho-S6 immunofluorescence (z-score)” value was -2.24 (co-treatment: GDC0941 450 nM), -0.84 (co-treatment: lapatinib 1 uM) and -3.25 (co-treatment: vehicle).

Take `COc1ccc(C(=O)c2c(C)n(CCN3CCOCC3)c3cc(I)ccc23)cc1` (compound 10 µM): the “phospho-S6 immunofluorescence (z-score)” value by setting is: (co-treatment: GDC0941 450 nM) -3.18; (co-treatment: lapatinib 1 uM) -1.01; (co-treatment: vehicle) -3.47.

Turning to `O=c1[nH]c2ccccc2n1CCCN1CCC(n2c(=O)[nH]c3cc(Cl)ccc32)CC1` [Domperidone] (compound 10 µM), the “phospho-S6 immunofluorescence (z-score)” value (co-treatment: GDC0941 450 nM) is 0.19, the “phospho-S6 immunofluorescence (z-score)” value (co-treatment: lapatinib 1 uM) was found to be 0.25 and the “phospho-S6 immunofluorescence (z-score)” value (co-treatment: vehicle) amounted to 1.62.

As for `CC(C)[C@@H](CN1CC[C@@](C)(c2cccc(O)c2)[C@@H](C)C1)NC(=O)[C@H]1Cc2ccc(O)cc2CN1` [JDTic (dihydrochloride)] (compound 10 µM), the “phospho-S6 immunofluorescence (z-score)” value runs as follows: (co-treatment: GDC0941 450 nM) 0.26; (co-treatment: lapatinib 1 uM) -2.5; (co-treatment: vehicle) 0.81.

Regarding `CO[C@]12C[C@@H](COC(=O)c3cncc(Br)c3)CN(C)[C@@H]1Cc1cn(C)c3cccc2c13` [Nicergoline] (compound 10 µM), the “phospho-S6 immunofluorescence (z-score)” value (co-treatment: GDC0941 450 nM) came out at 0.57, the “phospho-S6 immunofluorescence (z-score)” value (co-treatment: lapatinib 1 uM) is -0.56 and the “phospho-S6 immunofluorescence (z-score)” value (co-treatment: vehicle) is -0.38.

For `CN1[C@@H]2CC[C@H]1C[C@@H](OC(=O)[C@H](CO)c1ccccc1)C2` [L-Hyoscyamine] (compound 10 µM), the “phospho-S6 immunofluorescence (z-score)” value reads like this: (co-treatment: GDC0941 450 nM) 0.17; (co-treatment: lapatinib 1 uM) 0.67; (co-treatment: vehicle) 0.91.

Consider `O=C(O[C@H]1C[C@H]2CC[C@@H](C1)[N+]21CCCC1)C(O)(c1ccccc1)c1ccccc1` [Trospium (chloride)] (compound 10 µM), for which the “phospho-S6 immunofluorescence (z-score)” value reads like this: (co-treatment: GDC0941 450 nM) -0.76; (co-treatment: lapatinib 1 uM) 0.26; (co-treatment: vehicle) -1.07.

Source of the values: the supplement of paper PMC7411640.
